Compound activity: PubChem, National Center for Advancing Translational Sciences (NCATS)
Luc counter – Counterscreen for Luciferase (Kinase-Glo TM) Inhibition; Luciferin 4-monooxygenase (Photuris pensylvanica), Q27757; Kinase-Glo luciferase, ATP luminescence, 8 min; Potency, µM (top dose mostly 38.3 µM), inactives show at the highest dose activity change, negative = inhibition, actives largely listed as inhibitors; actives 0.28% (n = 200,000); further: nearly all actives have a fitted effect of over 60% in size
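Inhibition of Kinase-Glo luciferase light generation was assessed at 10 uM ATP in pH 7.2 imidazole buffer, with luminescence measured after eight minutes at ambient temperature.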
RORgamma inh – qHTS for inhibitors of ROR gamma transcriptional activity | Nuclear receptor ROR-gamma (Mus musculus), P51450 | Drosophila S2 Gal4-RORgamma UAS-luciferase reporter, 20 h | Potency, µM (top dose mostly 53.6 µM), without a hit: top-dose activity change, negative = inhibition, hits mostly inhibitors | actives 5.4% (n = 310,000); further: nearly all actives have a fitted effect of over 60% in size
Target sequence (P51450 whole entry, looked up, the tested form may be a part): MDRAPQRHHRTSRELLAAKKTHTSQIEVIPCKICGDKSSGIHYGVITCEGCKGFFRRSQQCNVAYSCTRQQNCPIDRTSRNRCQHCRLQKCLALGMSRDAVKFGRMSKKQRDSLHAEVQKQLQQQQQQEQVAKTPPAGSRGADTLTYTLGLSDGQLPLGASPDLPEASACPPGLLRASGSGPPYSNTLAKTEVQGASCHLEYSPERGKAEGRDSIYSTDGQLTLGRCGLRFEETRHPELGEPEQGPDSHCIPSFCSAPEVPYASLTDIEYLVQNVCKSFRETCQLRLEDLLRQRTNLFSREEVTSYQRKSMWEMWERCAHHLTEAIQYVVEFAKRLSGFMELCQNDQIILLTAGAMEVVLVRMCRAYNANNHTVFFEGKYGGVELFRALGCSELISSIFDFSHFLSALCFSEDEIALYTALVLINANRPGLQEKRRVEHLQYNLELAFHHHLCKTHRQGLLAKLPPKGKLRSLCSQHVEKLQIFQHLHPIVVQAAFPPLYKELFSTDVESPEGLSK
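Drosophila Schneider cells stably carrying a metallothionein-driven Gal4 DBD–ROR gamma fusion and a UAS-Photinus luciferase reporter were exposed to compound for 1 hr, then induced with copper sulfate (700 uM final) for 20 hr at ambient temperature before luminescence reading.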
Gal4-VP16 FLuc – VP16 counterscreen qHTS for inhibitors of ROR gamma transcriptional activity; Drosophila S2 Gal4-VP16 UAS-luciferase, luminescence, 20 h; Potency, µM (doses to about 53.6 µM), for inactives: top-dose activity, negative = inhibition, usual class: inhibitors; actives 3.5% (n = 310,000);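 further: Gal4-VP16 expression switched on by copper sulfate through the metallothionein promoter; nearly all actives have a fitted effect of over 50% in size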
Numbers without * were called inactive; ? = inconclusive; . = no result given; [ ] = dose if it differs, or a comment. Hits are enriched below; roughly 6.2% of the tested compounds scored in any of these assays. The call rests on the fitted dose curve; in most records, active means well fitted curve in the direction sought with a large enough effect; inconclusive means small, poorly fitted or top-dose-only effect, or another doubt; inactive means no such curve, though single readings can be large; an effect the other way counts as inactive or inconclusive. On the % scale 0 is the no-effect control and ±100 the full control effect; potency means the concentration at half of the fitted maximal effect.

SMILES | Luc counter | RORgamma inh | Gal4-VP16 FLuc
O=C(N/N=C1/C[C@@H](O)[C@@H](O)[C@@H]2[C@H]3C(=O)N(c4ccc(F)cc4F)C(=O)[C@@H]3CC[C@H]12)OCc1ccccc1 | . | 0.0%[10 µM] | -4.4%[10 µM]
NCCCCCN | . | -22.3% | -13.4%
Cc1cc(C)c(S(=O)(=O)Nc2ccccc2C(=O)OCC(=O)NCc2ccccc2)c(C)c1 | 1.6% | 2.9% | -8.4%
Cc1cc(=O)oc2cc(OCC(=O)NC3CCCC3)ccc12 | . | 0.2% | -1.1%
CN(C)CCNC(=O)CNC(=S)N(Cc1ccccc1)Cc1ccccc1F | -3.5% | -11.9% | 2.2%
CCn1c(-c2nn(C)c(C)c2Cl)n[nH]c1=S | -1.8% | ? | ?
CCC1C(=O)Nc2ccccc2N1C(=O)COc1ccccc1 (stereo unspecified) | . | -11.0% | 17.9%
CCN1CCN(CCCNC(=O)c2ccc(/C=C3/Sc4ccccc4N(Cc4ccccc4F)C3=O)cc2)CC1 | 0.7% | ? | ?
CO[C@H]1COC(=O)C/C=C\[C@H](C)[C@@H](NS(=O)(=O)c2ccc(C)cc2)COC(=O)C/C=C\[C@@H]1C | . | 10.9%[10 µM] | 11.4%[10 µM]
CN(C)S(=O)(=O)Nc1ccc(Br)cc1F | -0.8% | 0.0% | -6.7%
COc1cc2c(cc1OC)CN(c1nc(CN3CCOCC3)nc3sc4c(c13)CCC(C)C4)CC2 (stereo unspecified) | -0.3% | 11.2µM* | ?
CCN(CC)CCn1c(C)nc2ccccc21 | . | -26.7% | -0.5%
C=CCn1c(SCC(=O)N2CCc3ccccc3C2)nnc1-c1ccncc1 | -0.3% | -9.1%[10 µM] | 1.8%
CN(c1ccccc1)S(=O)(=O)c1ccc(Cl)nc1 | -1.4% | 4.6% | 2.8%
CCOc1cc2c(cc1C(C)(C)C)NC(=O)CS2 | -0.1% | 7.9% | -11.4%
Nc1ccccc1[N+](=O)[O-] | . | -11.4% | -1.1%
C/C(=N\NC(=O)c1ccn(C)n1)c1cccc(NC(=O)c2ccncc2)c1 | 0.9% | 2.3% | -8.5%
CCCCCOc1ccc(NC(=O)CCCC(=O)O)cc1 | 8.9% | 7.0% | -29.3%
CCc1ccc(NC(=O)C(=S)NC2CCCCC2)cc1 | . | 1.5% | -12.8%
CCC(CC)(CC(=O)Nc1cccc(/C=C/c2nc(C3CCC3)cs2)c1)C(=O)O | -1.8% | -43.2% | ?
CCC/C(=N/NC(=O)c1csc(C)c1C)c1ccc(Cl)s1 | -1.0% | 15.8µM* | ?
O=C(Nc1ccc(CSc2ccccc2)cc1)c1ccccc1 | -13.6% | -6.4% | 18.3%
CC(C)CC(=O)NC(=S)NNC(=O)c1ccc([N+](=O)[O-])cc1 | 4.7% | 3.98µM* | 5.62µM*
Cc1ccccc1NC(=O)C1Cc2ccccc2CN1C(=O)c1ccco1 (stereo unspecified) | . | 7.8% | 0.8%
Cc1ccc(NC(=S)c2ccccc2)cc1 | -4.0% | 11.2µM* | ?
SMILES | Luc counter | RORgamma inh | Gal4-VP16 FLuc
CCCN(C(=O)COC(=O)CCOc1ccccc1C)c1c(N)n(Cc2ccccc2)c(=O)[nH]c1=O | . | -45.0% | -28.7%
CCc1ccc2[nH]c(O)c(N=NC3=NC(=O)CS3)c2c1 | . | -20.4% | 10.7%
COc1ccccc1C(N)=S | 1.0% | 15.8µM* | ?
Cc1ccc(C(=O)CSc2ccc(-c3cccnc3)nn2)cc1 | -1.3% | 112µM* | 2.51µM*
S=C(Nc1ccc(Cl)c(Cl)c1)NC1CCN(Cc2ccccc2)CC1 | 0.4% | ? | 35.5µM*
O=C1COc2ccc(S(=O)(=O)N3CCC(C(=O)NCc4ccccc4)CC3)cc2N1 | . | -3.7% | 0.1%
CC(C)(C)c1cc[n+](C2=C([O-])c3ccccc3C(=O)/C2=N\S(=O)(=O)c2cccs2)cc1 | . | 11.2µM* | 8.91µM*
COc1ccc2ccc3c(c2c1)N=CC1(O3)N(C)c2ccccc2C1(C)C (stereo unspecified) | 1.1% | ? | 10.8%
CCCCNC(=S)NNC(=O)CCn1nc(C)c(Br)c1C | -6.3% | 0.631µM* | 2.82µM*
Cc1csc(SCC(=O)c2c(N)n(CC(C)C)c(=O)n(C)c2=O)n1 | 18.3% | 8.5% | 3.5%
O=C(Nc1nnc(-c2ccc3c(c2)CCCC3)o1)C1CCCCC1 | -1.0% | ? | -1.6%
O=S1(=O)N=C(N/N=C/c2ccccn2)c2ccccc21 | 0.1% | ? | ?
COCc1cc(C)nc(OCC(=O)N/N=C/c2ccc(O)cc2O)c1C#N | -0.2% | -41.1% | -2.8%
CCCCC(=O)NNC(=S)NC(=O)c1ccc(C)cc1 | 1.5% | 4.47µM* | 17.8µM*
COc1cc2c(=O)n(CC3CCCO3)c(=O)n(CC(=O)Nc3cccc(Cl)c3)c2cc1OC (stereo unspecified) | 17.8% | 11.8% | 11.1%
FC(F)(F)c1ccc(Cl)c(NC(=S)N/N=C/c2ccccc2C(F)(F)F)c1 | 2.9% | 0.316µM* | 0.562µM*
CC(/C=C/c1ccccc1)=N\NC(=O)CCc1ccccc1 | -1.9% | -43.9% | -9.0%
CCOC(=O)CSc1nnc(NC(=O)CCc2ccccc2)s1 | . | 6.6% | 2.8%
O=C1c2ccc3c4c(ccc(c24)C(=O)N1NC(=O)C(F)(F)F)CC3 | 2.5% | -21.8% | -9.5%
Cn1c(O)c(N=Nc2nc(-c3ccccc3)cs2)c2ccccc21 | 0.0% | 1.12µM* | ?
Cc1ccccc1OCC(=O)N1N=C(C(F)(F)F)CC1(O)C(C)(C)C (stereo unspecified) | -0.3% | ? | ?
CCc1cc2c(nc1CC)CCN(CC/C(C)=N/O[C@@H](C)c1cn([C@@H]3COC[C@@H]3O)nn1)C2 | . | 0.3%[10 µM] | -2.6%[10 µM]
Cn1ncc(Br)c1NC(=O)CSc1ccc(Cl)cc1 | . | 13.2% | -4.3%
CN(C(=O)c1cccc(NC(=O)c2ccccc2)c1)C1CCCCC1 | . | 22.6% | -14.6%
COc1cc2c(cc1O)CCN[C@@]21CS[C@H]2c3c(OC(C)=O)c(C)c4c(c3C(COC1=O)N1C2C2c3c(cc(C)c(OC)c3O)CC([C@@H]1O)N2C)OCO4 (stereo partly specified) | . | 0.141µM* | 0.447µM*
COc1cc(OC)cc(-c2nnc(SCc3cccc(C(=O)O)c3)o2)c1 | 0.0% | ? | 7.08µM*
